These results are taken from PubChem BioAssay.

Several values for one entry are separate records, joined by “and”; a condition that tells them apart may be missing. Equal values may be shown once. Results filed as inconclusive are left out. Activity calls are given as the source filed them. Unless noted, how the calls were made is not given here.

Test [1] is described as follows: liver-stage malaria parasite load reduction – cell-based, known kinase inhibitor set, luminescence, hepatoma host viability (AID 624392).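 Further: infected cells incubated roughly two days before readout.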 The settings on record: Plasmodium liver stage in hepatoma cells, luciferase luminescence, concentration not given here; liver cell % of control: measured here: host liver cell viability; parasite % of control: stronger effect = lower value.

The nature of test [2]: altered dexamethasone sensitivity, NF-kB reporter, cell-based, luciferase, IL-1B stimulus (AID 624486).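 On percent of negative control (+Dex): 100% = mean signal of vehicle control wells on the plate.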 The settings on record: IL-1B + dexamethasone, luminescence; percent of negative control (+Dex): actives lie on both sides, concentration not given here; z-score: measured here: IL-1B alone, no Dex.
Test [3] is described as follows: C. elegans survival during P. aeruginosa infection – whole organism (AID 651566).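 Further: tested at 14 µM; sign flipped so higher z means a lower ratio.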 The settings on record: C. elegans killed by P. aeruginosa, survival ratio.
Test [4] can be described thus: pro-inflammatory signaling induction in mouse macrophages – cell-based, murine, luminescence (AID 652131). The settings on record: murine macrophage pro-inflammatory reporter, stronger effect = higher value.
In test [5] the target is Cellular tumor antigen p53 (Homo sapiens) (UniProt P04637). In words: GFP-p53 level modulators in HPV16+ cells – imaging, known kinase inhibitor set, EGFP/DsRed ratio (AID 1053116).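 Further: cells exposed to compounds for 24 h at 37 °C before reading.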 The settings on record: GFP-p53 stability, stronger effect = higher value; EGFP object count: measured here: GFP-p53 positive objects count.
The nature of test [6]: inducers of IRF3 signaling, differentiated THP-1 – cell-based, PMA-stimulated THP-1, luminescence (AID 1053176). The settings on record: PMA-differentiated THP-1, IRF3 reporter luminescence; stronger effect = higher value.
Test [7] is described as follows: viability loss with induced miR-34 in A549 – imaging, A549 dox-inducible miR-34, nuclei and caspase counts, primary screen (AID 1347080;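 active means compounds whose cell count with miR-34 switched on is under 0.7 times the count with it off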). The settings on record: A549 miR-34 inducible, Hoechst nuclei count, 48 h.
A short description of test [8]: MELAS cybrid and Rieske KO viability enhancers – cell-based, MELAS cybrids, Rieske KO mouse fibroblasts, CellTiter-Glo, primary screen (AID 1508586;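 active means mean z-score across replicates of 1.96 or higher in either the MELAS or the Rieske mutant cell line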;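 further: z relative to plate mean and SD of compound and empty wells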). The settings on record: low glucose. Background: Cellular ATP, detected with luciferase, serves as a proxy for viable cell number.
Test [9] can be described thus: galactose survival enhancers in mitochondrial complex I cybrids – cell-based, galactose medium, ATP luminescence, primary screen (AID 1645843;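 active means z-score of at least 1.8 in each of two replicates, scored against plate mean and spread of sample wells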;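 further: positive z means more ATP and so rescue of galactose-driven cybrid death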). The settings on record: complex I mutant cybrid cells, 72 h, stronger effect = higher value.
A short description of test [10]: P. berghei load reduction in hepatocytes – cell-based, HepG2, luciferase luminescence, HepG2 viability, primary screen (AID 624349; in the data active means parasite load remaining mostly below about 12%, no sharp cut-off; inactive means mostly above about 10%;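 further: 100% = mean of DMSO negative control wells on the same plate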). The settings on record: P. berghei liver stage in HepG2, luciferase luminescence, concentration not given here; parasite load remaining: stronger effect = lower value; viability: measured here: HepG2 viability without parasites.
The nature of test [11]: viability loss in pontine glioma line – cell-based, SU-DIPG-XXV, MIPE5.0, CellTiter-Glo, qHTS, dose response (AID 1347065; cut-off not given, nearly all actives have AC50 up to about 26 µM;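 further: cells exposed to compound for 48 hours before ATP readout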). The settings on record: CellTiter-Glo ATP luminescence.
The nature of test [12]: JHH-DIPG-1 glioma cell viability, MIPE5.0 library, CellTiter-Glo luminescence, qHTS (AID 1347067; cut-off not given, nearly all actives have AC50 up to about 26 µM;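 further: cells exposed to compound for 48 hours before readout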). The settings on record: JHH-DIPG-1 glioma viability, CellTiter-Glo ATP luminescence.
Test [13] in a line: growth inhibition of DIPG cells – cell-based, MIPE5.0 library, qHTS (AID 1347068; cut-off not given, nearly all actives have IC50 up to about 30 µM). The settings on record: SU-DIPG-XXV viability. For orientation: qHTS replaces the single test concentration by a dilution series.
The mark [14] stands for this setting: stronger effect = lower value, cell number ratio, induced over uninduced.
Where [15] appears, read: measured here: relative caspase fold change +Dox/-Dox.
Setting [16] is: measured here: total cells with miR-34 induction, stronger effect = lower value.
Where [17] appears, read: measured here: total cells without miR-34 induction.
[18] abbreviates: MELAS cybrid survival, CellTiter-Glo 48 h, stronger effect = higher value.
[19] abbreviates: Rieske KO mouse fibroblast survival, CellTiter-Glo 72 h.

Chain of Cellular tumor antigen p53 (Homo sapiens) (P04637 whole entry, looked up): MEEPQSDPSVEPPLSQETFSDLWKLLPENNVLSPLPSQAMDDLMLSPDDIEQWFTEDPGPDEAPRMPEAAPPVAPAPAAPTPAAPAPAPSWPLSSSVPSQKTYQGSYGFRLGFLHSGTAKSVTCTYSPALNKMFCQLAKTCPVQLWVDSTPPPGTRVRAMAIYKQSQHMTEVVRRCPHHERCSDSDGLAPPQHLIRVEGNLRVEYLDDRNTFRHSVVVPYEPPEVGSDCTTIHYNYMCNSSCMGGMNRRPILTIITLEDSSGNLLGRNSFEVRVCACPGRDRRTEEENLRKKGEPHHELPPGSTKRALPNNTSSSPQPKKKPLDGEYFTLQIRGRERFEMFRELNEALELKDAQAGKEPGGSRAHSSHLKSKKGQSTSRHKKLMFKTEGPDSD

In the case of `N#Cc1c(NC(=O)c2ccccc2F)sc2c1CCCC2`, the liver cell % of control in test [1] was found to be 160%. The parasite % of control in test [1] was 60.7% (inactive). Further, the percent of negative control (+Dex) in [2] is 282% (active). Moreover, the z-score was 14.4 in test [2]; 0.24 (inactive) in [3]; 2.53 (inactive) in test [4]; 0.104 (inactive) and 0.195 (inactive) in [8] (setting [18]); -0.249 and 0.00256 in [8] (setting [19]); 0.305 (inactive) in test [9]. Also, the EGFP object count in [5] was found to be 0. Further, in test [5], the EGFP/DsRed ratio was 0 (inactive). Also, the fraction signal in [6] is -0.0035 (inactive). The fold change in test [7] (setting [14]) was 0.993 (inactive); in test [7] (setting [15]) it was 0.12. Further, the cell count in [7] (setting [16]) is 5190; in [7] (setting [17]), 5220.
Turning to `NS(=O)(=O)c1ccc(NC2CC(c3ccc(O)c(F)c3)NN2)cc1` (stereo not drawn), in test [1], the liver cell % of control stood at 113%. The parasite % of control in test [1] is 139% (inactive). Moreover, the percent of negative control (+Dex) in [2] was 94.5% (inactive). The z-score in [2] was -0.075; in test [3], -1.04 (inactive); in test [4], -0.229 (inactive); in [8] (setting [18]) it was -0.752 (inactive); in test [8] (setting [19]) it was -0.137. The EGFP object count in test [5] came out at 2.5. Besides, in test [5], the EGFP/DsRed ratio is 0.101 (inactive). In addition, in test [6], the fraction signal was 0.0025 (inactive).
Take `NS(=O)(=O)c1ccc(N=Nc2c(O)[nH]c3ccc(C(=O)NCc4ccncc4)cc23)cc1`: the liver cell % of control in [1] is 77.7%. The parasite % of control in test [1] is 86.4% (inactive). Further, in test [2], the percent of negative control (+Dex) was 95% (inactive). Besides, the z-score is -0.595 in [2]; -0.105 (inactive) in test [3]; 0.051 (inactive) in test [4]; -0.207 (inactive) in test [8] (setting [18]); -0.126 in test [8] (setting [19]). Further, in test [5], the EGFP object count amounted to 8. Besides, in test [5], the EGFP/DsRed ratio is 0.126 (inactive). Further, in test [6], the fraction signal is -0.001 (inactive).
As a reminder, the viability is the share of living cells, or the viability signal relative to a control. As to `COc1ccc(COc2ccc(Cc3cnc(N)nc3N)cc2OC)cc1`, the parasite load remaining in test [10] was 13.9% (inactive). The compound also came in with a viability in test [10] of 98.2%. For the same compound, the liver cell % of control in test [1] came out at 99.1%. Moreover, the parasite % of control in test [1] was 45.5% (inactive). Further, in test [2], the percent of negative control (+Dex) is 90% (inactive). Besides, the z-score is -0.44 in test [2]; -0.075 (inactive) in test [3]; 1.35 (inactive) in test [4]; -0.29 (inactive) and -0.397 (inactive) in test [8] (setting [18]); -0.126 and -1.03 in test [8] (setting [19]). In test [5], the EGFP object count is 4.5. Further, in test [5], the EGFP/DsRed ratio is 0.0511 (inactive). For the same compound, in test [6], the fraction signal is -0.003 (inactive). The compound was called inactive in test [11], in test [12] and in test [13]. Besides, the fold change in [7] (setting [14]) is 0.931 (inactive); in [7] (setting [15]) it was 0.609. The figures for the cell count in test [7] (setting [16]) and in test [7] (setting [17]) were 7300 and 7840, respectively.
For `Cn1cc(C2=C(c3cn(CCCSC(=N)N)c4ccccc34)C(=O)NC2=O)c2ccccc21`, in [10], the parasite load remaining is 30.4% (inactive) and the viability came to 73.7%. In addition, in [1], the liver cell % of control was determined as 100% and the parasite % of control was 330% (inactive). Also, in test [2], the percent of negative control (+Dex) was 98% (inactive) and the z-score was 0.705. In test [5], the EGFP object count was determined as 1 and the EGFP/DsRed ratio is 0.00598 (inactive). Besides, the fraction signal in [6] is -0.0115 (inactive). Also, in test [8] (setting [18]), the z-score was 3.84 (active). In addition, the z-score in [8] (setting [19]) was -1.11. In addition, in test [9], the z-score was -0.7 (inactive).
As for `Fc1ccc(-c2nc3n(c2-c2ccncc2)CCS3)cc1`, in test [10], the parasite load remaining was 45.5% (inactive). Moreover, in [10], the viability is 65.6%. This compound also came in with a liver cell % of control in [1] of 122%. Further, the parasite % of control in test [1] was 126% (inactive). The percent of negative control (+Dex) in test [2] is 112% (inactive). Also, the z-score in [2] was 2.42; in test [3], 0.075 (inactive); in test [4] it was 2.76 (inactive); in [8] (setting [18]), 1.07 (inactive); in test [8] (setting [19]), 0.11; in test [9], -0.365 (inactive). Besides, in test [5], the EGFP object count is 4. In addition, the EGFP/DsRed ratio in test [5] is 0.154 (inactive). Also, the fraction signal in [6] is -0.0105 (inactive). Further, the figures for the fold change in test [7] (setting [14]) and in [7] (setting [15]) were 0.866 (inactive) and 1.21, respectively. In addition, the figures for the cell count in test [7] (setting [16]) and in test [7] (setting [17]) were 4970 and 5730, respectively.
